# Compound activity deposited in PubChem by Broad Institute.
# The full list was thinned out, with hits kept by preference.
# Tgondii IFNg: inhibitors of Toxoplasma gondii growth with IFN-gamma; Toxoplasma gondii growth in IFN-gamma-treated host cells; active compounds read low; activity change, negative = inhibition, % (test concentration not listed); 3.8% of 69,000 active; in the data active = activity change below about -70%, passing the limit was not always enough;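 note: host cells are HeLa cells infected with Toxoplasma gondii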
# Active calls of the source: *; i = inactive; ! = repeats disagree.
SMILES,Tgondii IFNg
Cc1cccc(C)c1NC(=O)Cn1c(=O)cc(C(=O)N2CCCC2)c2ccccc21,9.5
NC(=O)C1CCCc2c1[nH]c1ccc(Cl)cc21 (stereo not given),-8.3
Cn1ccc2c(-c3ccccc3C(N)=O)ccnc21,7.7
CCCCCOC(=O)Nc1nc(=O)n([C@@H]2O[C@H](C)[C@@H](O)[C@H]2O)cc1F,-53.3
Cc1oc(-c2ccc(OC(C)C)cc2)nc1Cn1c(=O)c2cccnc2n(-c2ccccc2)c1=O,34.3
COC(=O)C1CC2CCC1(C)C=C2n1c(C)nc(=O)c2cccnc21 (stereo not given),24.5
COCC(=O)N1CCc2c([nH]c3ccccc23)C1c1ccc(F)cc1 (stereo not given),410.5
CN(Cc1ncc[nH]1)C(=O)COc1ccc2c(c1)OCO2,-4.9
Cc1cc(C(=O)NC2CCC3(CCC(=O)N3CC3CC3)CC2)c(C)o1 (stereo not given),10.8
O=C(Cn1ncc2c(N3CCCC3)ncnc21)Nc1ccc(Oc2ccccc2)cc1,-59.6
CCOc1ccccc1NC(=O)c1c(O)c2cccnc2n(-c2cccc(F)c2)c1=O,100.4
CC[C@@H](C(=O)[C@@H](C)[C@@H](O)[C@H](C)[C@@H]1O[C@@H]([C@@H](CC)C(=O)O)CC[C@@H]1C)[C@H]1OC2(C=C[C@@H](O)[C@]3(CC[C@@](C)(C4CC[C@](O)(CC)[C@H](C)O4)O3)O2)[C@H](C)C[C@@H]1C (stereo not given in full),-83.8*
CN(C)c1cccc(C(=O)N2CCc3c([nH]c4ccccc34)C2c2ccc(F)cc2)c1 (stereo not given),-94.3*
Clc1ccc(-c2nc(N3CCOCC3)ncc2-c2ncc[nH]2)cc1,-60.3
Cc1cnn(Cc2nc(-c3ccc(NC(=O)CC4CCCC4)cc3)oc2C)c1,-15.1
COCCN1CCCC(O)(CN2CCC(O)(Cn3ccnc3)CC2)C1=O (stereo not given),-2.6
CCC(=O)Nc1ccc2c(c1)C(=O)N(C)C[C@@H](OC)[C@H](C)CN(C(=O)Cc1cccnc1)[C@@H](C)CO2,97.6
O=C(c1ccccc1)N1C[C@@H]2CN(c3cnccn3)CC[C@H]2C1,42.3
O=S(=O)(c1ccc(C(F)(F)F)cn1)c1ccc(S(=O)(=O)N2CCCCC2)s1,73.5
COc1cccc(OC)c1-c1cccc(OC(C)C(N)=O)c1 (stereo not given),-4.2
CCOc1cccc(C2c3[nH]c4ccccc4c3CCN2C(=O)c2cccc(F)c2)c1 (stereo not given),-123.3*
CC1c2ncc(CNC(=O)C3CC3)n2CCN1Cc1ccccn1 (stereo not given),11.3
Cn1cc(C(=O)O)c(=O)c2ccccc21,-6.1
CC1=C(C(=O)Nc2ccc(Cc3ccncc3)cc2)C2(CCN(Cc3ccccc3)CC2)OC1=O,22.6
Cc1ccc(Nc2nc3nonc3n3cnnc23)cc1Cl,-106.4*
SMILES,Tgondii IFNg
Cc1occc1C(=O)N1CCOCC2(CCN(Cc3nccn3C)C2)C1 (stereo not given),-77.7*
COc1ccc(C(=O)N2C[C@H]3[C@@H](c4ccccc42)[C@@H](CO)N3Cc2ccccc2Cl)cc1,0.7
CSc1ncc(C(=O)Nc2ccc(Oc3ccc4c(c3)OCO4)cc2)cn1,-102.9*
O=C(Nc1cc(F)ccc1F)N[C@H]1CC[C@H](CCn2cc(C3CCCCC3)nn2)O[C@@H]1CO,-26.8
Cc1oc2c(c1C(=O)Nc1cccc(OCCN3CCOCC3)c1)CCCC2,39.9
C=Cn1cc(CN2CCC(c3nn(C)c(=O)n3-c3ccccc3)CC2)cn1,7.6
COc1ccc(-c2[nH]c3ncccc3c2CN2CCC(O)(c3ccccc3C)CC2)cc1,-98.0*
CCOc1ccc(C2c3[nH]c4ccccc4c3CCN2C(=O)c2ccc(C)cc2)cc1 (stereo not given),-95.0*
COC(=O)[C@@]1(C)CCC[C@]2(C)c3ccc(O)c(C(C)C)c3CCC12 (stereo not given in full),-76.4*
Cn1cc(C(=O)N2CCC3(CCC(=O)N3CC3CC3)CC2)cn1,-56.3
CCOc1ccc(NS(=O)(=O)c2ccc(NC(=O)c3cccs3)cc2)cc1,1.9
COc1ccc(NC(=O)c2cncc(NS(=O)(=O)c3ccc(Br)cc3)c2)cc1,23.8
CO[C@@H]1CN(C)C(=O)c2cc(NC(=O)Nc3ccccc3F)ccc2OC[C@@H](C)N(C(=O)c2cnccn2)C[C@H]1C,44.3
COC(=O)c1cn(CC(=O)N2CCc3ccccc3C2)c2ccccc12,-10.0
COc1ccc(C2CN=NC23CSc2ccccc2C3=O)cc1 (stereo not given),-81.7*
CCOC(=O)c1c(NC(=O)Nc2ccc(C)cc2)sc2c1CCN(C(=O)OCC)C2,-97.2*
CC1(C)C(=O)C=C[C@@]2(C)C1CC(=O)[C@]1(C)C2CC[C@@]2(C)[C@H](c3ccoc3)OC(=O)[C@H]3O[C@]321 (stereo not given in full),25.2
CC(C)CN1C(=O)CCc2cc(NS(=O)(=O)c3ccccc3)ccc21,-50.2
CN(C)C(=O)C[C@H]1CC[C@H]2[C@@H](COC[C@@H](O)CN2C(=O)C2CCOCC2)O1,-19.2
COc1ccc(C2NC(=S)NC3=C2CCc2ccccc23)cc1 (stereo not given),89.1
CN[C@@H](C)C(=O)N[C@H](C(=O)N1CCC[C@H]1C(=O)Nc1snnc1-c1ccccc1)C1CCCCC1,-3.2
COCCn1cnnc1CN(C)c1nc(C(C)(C)C)nc2c1cnn2C,-1.6
Cc1occc1-c1nc(N2CCN(c3ncccn3)CC2)ncc1-c1cnccn1,-8.2
Cc1ccc(S(=O)(=O)N2CC(C(=O)Nc3cccc(F)c3)C3(CCOCC3)C2)cc1 (stereo not given),-75.1*
C[C@@H]1CN([C@@H](C)CO)C(=O)CCCn2cc(nn2)CO[C@H]1CN(C)C(=O)Nc1cccc(C(F)(F)F)c1,53.5
SMILES,Tgondii IFNg
COc1ccc(CSc2nc(C)cc(C)c2C#N)cc1,-20.7
COc1ccccc1CNC(=O)C[C@@H]1CC[C@H]2[C@@H](COc3ccc(NC(C)=O)cc3C(=O)N2C)O1,22.3
Nc1nc(-c2ccccc2)c(Br)c(=O)[nH]1,2.2
CC1CCN(S(=O)(=O)c2ccc3c(c2)CCC(=O)N3CC(=O)NCc2ccco2)CC1,29.5
Oc1c(Cl)cc(Cl)cc1Sc1cc(Cl)cc(Cl)c1O,-84.2*!
O=C1C(c2c(O)[nH]c3ccccc23)=Nc2ccccc21,-3.3
COc1ccc(-c2c(C)c3ccc(OCC(C)=O)cc3oc2=O)cc1,202.1
C[C@@H]1CN([C@H](C)CO)S(=O)(=O)c2ccc(-c3ccc(F)cc3)cc2O[C@H]1CN(C)Cc1ccccc1C(=O)O,31.6
COc1ccccc1-c1ccc2c(c1)[C@@H]1[C@@H](CCN1S(=O)(=O)c1ccc(C)cc1)[C@H](CO)N2,-78.1*
C=CCOC[C@@H]1CCC[C@@]12CN(C(=O)N1CCCC1)CCO2,-4.7
CCOC(=O)c1c(NC2=NC3(CCCCC3)Cc3ccccc32)sc2c1CCCC2,31.0
C[C@H]1[C@H](C)CC[C@]2(C(=O)O)CC[C@]3(C)C(=CCC4[C@@]5(C)C[C@@H](O)[C@H](O)[C@@](C)(CO)C5[C@H](O)C[C@]43C)[C@H]12 (stereo not given in full),-28.4
CCN(CC)C(=O)CC1CC2(CCN(C(=O)CC3CC3)CC2)Oc2ccccc21 (stereo not given),-15.1
CCNC(=O)c1nc(-c2ccc(Cl)cc2)n2c1CCCCC2,-6.6
CCOc1ccc(N(Cc2nc(-c3ccc(C)cc3)oc2C)S(=O)(=O)c2ccccc2)cc1,15.0
O=Nc1c(-c2c(O)[nH]c3cc(Br)ccc23)[nH]c2ccccc12,-91.9*
O=C(C[C@@H]1CC[C@@H]2[C@H](COC[C@H](O)CN2S(=O)(=O)c2ccc(F)cc2)O1)NCCN1CCCCC1,3.6
C[C@@H]1CN([C@H](C)CO)S(=O)(=O)c2ccc(C#CC(C)(C)O)cc2O[C@@H]1CN(C)Cc1ccc(F)cc1,150.0
C[C@@H]1CN([C@@H](C)CO)C(=O)c2c(c3ccccc3n2C)-c2ccccc2CO[C@@H]1CN(C)C,-18.1
